# Records with an inconclusive call do not appear. Where a call stands in place of a potency, no number is given. Active and inactive are the calls of the source. Calls follow the shape of the dose curve; as a rule, active = well fitted inhibition curve with a large enough effect; inconclusive = small, poorly fitted or top-dose-only effect; inactive = no such curve, though single readings can be large or run the other way.
# Legend:
# [1] = test system: Zika virus NS2B-NS3 protease (unlinked complex); assay: Primary screen GU Rhodamine qHTS for Zika virus inhibitors: Unlinked NS2B-NS3 protease assay (AID 1347159); also: nearly all actives have a fitted effect of over 60% in size
# Outline: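 Noncovalent NS2B hydrophilic domain/NS3 protease complex (25 nM final) in 10 mM Tris-HCl pH 8.0, 0.01% Tween 20, preincubated 15 min with compounds (up to 114 microM), then 1.5 microM Rhodamine110 substrate. Fluorescence change over 15 min fitted to 4-parameter Hill.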
# [2] = test system: Zika virus NS2B-NS3 protease (linked construct); assay: Primary screen NINDS Rhodamine qHTS for Zika virus inhibitors (AID 1347160); also: nearly all actives have a fitted effect of over 55% in size
# Outline: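 Purified NS2B-NS3 protease with the NS2B hydrophilic domain joined by a flexible linker (25 nM) in 10 mM Tris-HCl pH 8.0, 0.01% Tween 20, preincubated 15 min at RT with compound; Rhodamine110 peptide substrate 1.5 µM; fluorescence change over 15 min; 4-parameter Hill fit.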
Compound,Potency [1],Potency [2]
COc1c(O)cc2c(c1O)C(=O)O[C@H](C)[C@H]2O,inactive,inactive
O=C(C[C@@H]1C(C(=O)O)=CO[C@@H](O[C@@H]2O[C@H](CO)[C@@H](O)[C@H](O)[C@H]2O)/C1=C\CO)OCCc1ccc(O)c(O)c1,inactive,inactive
CC1(C)CC[C@]2(C(=O)O[C@@H]3O[C@H](CO)[C@@H](O)[C@H](O)[C@H]3O)CC[C@]3(C)C(=CCC4[C@@]5(C)C[C@H](O)[C@H](O[C@@H]6OC[C@@H](O)[C@H](O)[C@H]6O)[C@@](C)(CO)C5CC[C@]43C)C2C1 (stereo not given in full),inactive,inactive
Nc1ncnc2c1ncn2[C@H]1O[C@@H](C(=O)N2CCN(CC(=O)Nc3cccc4c3CNC4=O)CC2)[C@H](O)[C@@H]1O,inactive,inactive
CC1(C)CC[C@]2(C(=O)O)CC[C@]3(C)C(=CCC4[C@@]5(C)C[C@H](O)[C@H](O[C@@H]6O[C@H](CO)[C@@H](O)[C@H](O)[C@H]6O)[C@@](C)(CO)C5[C@H](O)C[C@]43C)[C@@H]2C1 (stereo not given in full),inactive,inactive
O=C(OC[C@H]1O[C@H](O[C@]2(CO)O[C@H](CO)[C@@H](O)[C@@H]2O)[C@H](O)[C@@H](O)[C@@H]1O)c1ccc(O)cc1,inactive,inactive
COCC1OC(n2cnc3c(=O)[nH]cnc32)C(O)C1O (stereo not given),inactive,inactive
CCC1=C(C)C(=O)C(C)CC12C(=O)CCC2C(=O)O (stereo not given),inactive,inactive
CC(C)(CC(=O)N1CCCC1)NCC(=O)N1C[C@@H](F)C[C@H]1C#N,inactive,inactive
CCC(C)C(=O)O[C@H]1C[C@](C)(O)[C@]23OC(C)(C)[C@H](C[C@H](OC(=O)c4ccccc4)[C@]2(COC(C)=O)[C@H]1OC(=O)C(C)CC)[C@H]3OC(C)=O (stereo not given in full),inactive,inactive

# — PubChem BioAssay (NCATS)
